Test systems include DU-145 prostate; K-562 leukemia; MALME-3M melanoma; MDA-MB-231 breast; RXF 393 renal; SF-268 CNS; SF-295 CNS; SF-539 CNS; UACC-257 melanoma; M14 melanoma.
What all share (assay): NCI-60 one-dose screen, 48 h (100 = growth as untreated, 0 = no growth, -100 = all killed)
Common to all, as to conditions: 10 µM unless noted

“And” between values parts separate entries of the source, which are not always exact repeats. Identical values can stand only once. This is part of a sample that, as a whole, favours compounds with a hit. Of some 83,000 tested, about 20% had one in any assay.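 Cell lines were cultured in 96-well plates, exposed to a single compound concentration, and assessed for percent growth 48 hours later.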 The source made the active and inactive calls. How the source made its calls: active means growth percent below 10; inactive means the rest.

On to `CC1=CC=C(NC(=O)/C=C/c2ccccc2)CC1Nc1nccc(-c2cccnc2)n1` (stereo not given), for which the growth with DU-145 prostate was 30.9% (inactive); in the assay on K-562 leukemia it was 10.2% (inactive); with MALME-3M melanoma, 45.2% (inactive); in the assay with MDA-MB-231 breast, 51.5% (inactive); with RXF 393 renal, 0.475% (active); with SF-268 CNS it was 54% (inactive). Also, the growth was 44.1% (inactive) in the assay on SF-295 CNS, 14% (inactive) in the assay with SF-539 CNS, 8.14% (active) in the assay on UACC-257 melanoma and 23.7% (inactive) in the assay with M14 melanoma.

For the compound `COc1cc(N=Nc2ccc(O)c3ncccc23)c2ncccc2c1`, the growth in the assay with DU-145 prostate was 31% (inactive); in the assay with K-562 leukemia, 10.9% (inactive); with MALME-3M melanoma it was 35.5% (inactive); in the assay with MDA-MB-231 breast it was 37.3% (inactive); with RXF 393 renal, 52.5% (inactive); in the assay with SF-268 CNS it was 18.3% (inactive). In addition, the growth with SF-295 CNS is 67.8% (inactive); in the assay on SF-539 CNS, 10.1% (inactive); in the assay with UACC-257 melanoma it was 74.4% (inactive); in the assay with M14 melanoma, 25.9% (inactive).

Turning to `COc1cc(/C=N/NC(=O)CCN2c3ccccc3Sc3ccccc32)cc(OC)c1OC`, the growth was 97.4% (inactive) in the assay with DU-145 prostate; 61.7% (inactive) in the assay on K-562 leukemia; 93.3% (inactive) with MALME-3M melanoma; 68.5% (inactive) in the assay on MDA-MB-231 breast; 85.8% (inactive) in the assay with RXF 393 renal; 93.8% (inactive) in the assay on SF-268 CNS. The growth in the assay on SF-295 CNS is 74.3% (inactive); in the assay on SF-539 CNS, 85.6% (inactive); with UACC-257 melanoma it was 92.7% (inactive); with M14 melanoma it was 79.3% (inactive).

For the compound `CCN(CC)CCCN1C(=O)c2c(c(C)c3c(oc4cc(OC)ccc43)c2C)C1=O`, the growth with DU-145 prostate is 112% (inactive); in the assay on K-562 leukemia, -31.5% (active); in the assay with MALME-3M melanoma, 85.3% (inactive); in the assay on MDA-MB-231 breast it was 96% (inactive); in the assay with RXF 393 renal, 73% (inactive); with SF-268 CNS it was 101% (inactive). Also, the growth in the assay on SF-295 CNS was 100% (inactive); in the assay on SF-539 CNS it was 95.5% (inactive); in the assay with UACC-257 melanoma it was 114% (inactive); in the assay on M14 melanoma, 108% (inactive).

Consider `COc1ccc2c(O)c(/C=C3\N=Nc4nc(C)ccc43)oc2c1CC1CCNCC1`, for which the growth in the assay on DU-145 prostate was 87.9% (inactive); with K-562 leukemia it was 49.3% (inactive); in the assay on MALME-3M melanoma, 19.1% (inactive); in the assay on MDA-MB-231 breast, 34.6% (inactive); in the assay on RXF 393 renal, -0.196% (active); with SF-268 CNS, 67.4% (inactive). Moreover, the growth was 90% (inactive) in the assay with SF-295 CNS, 55.9% (inactive) in the assay with SF-539 CNS, 74.5% (inactive) in the assay with UACC-257 melanoma and 35.4% (inactive) in the assay with M14 melanoma.

For the compound `CCCCCCCC/C=C\CCCCCCCCOc1ccccc1CC(=O)NCC[N+]1(C)CCOCC1`, the growth was 85.3% (inactive) in the assay with DU-145 prostate; 56.9% (inactive) in the assay on K-562 leukemia; 100% (inactive) in the assay with MALME-3M melanoma; 80.1% (inactive) with MDA-MB-231 breast; 24.7% (inactive) in the assay with RXF 393 renal; 66.8% (inactive) in the assay on SF-268 CNS. Moreover, the growth was 67.6% (inactive) in the assay on SF-295 CNS, 91.3% (inactive) in the assay on SF-539 CNS, 83.8% (inactive) in the assay on UACC-257 melanoma and 75.6% (inactive) with M14 melanoma.

Regarding `COc1ccc(C(c2cc(OC)c(OC)c(OC)c2)n2ccnc2)cc1O` (stereo not given), the growth with DU-145 prostate is 12.9% (inactive); in the assay with K-562 leukemia it was 8% (active); in the assay with MALME-3M melanoma, 66.6% (inactive); with MDA-MB-231 breast, 34.8% (inactive); in the assay on RXF 393 renal, -5.38% (active); in the assay on SF-268 CNS it was 39.6% (inactive). For the same compound, the growth with SF-295 CNS was -3.02% (active); in the assay on SF-539 CNS, 9.52% (active); in the assay on UACC-257 melanoma, 37.8% (inactive); in the assay with M14 melanoma it was 0.908% (active).

Regarding `CN(C)CCCn1c2nc(=O)[nH]c(=O)c-2nc2cc(Cl)c(Cl)cc21`, the growth with DU-145 prostate is 115% (inactive); in the assay on K-562 leukemia, 47.9% (inactive); in the assay with MALME-3M melanoma, 106% (inactive); in the assay with MDA-MB-231 breast it was 98.6% (inactive); with RXF 393 renal it was 111% (inactive); in the assay on SF-268 CNS it was 108% (inactive). For the same compound, the growth in the assay with SF-295 CNS was 99.3% (inactive); in the assay on SF-539 CNS, 105% (inactive); in the assay on UACC-257 melanoma, 41.7% (inactive); in the assay on M14 melanoma, 51.1% (inactive).

Turning to `COc1ccc(C(=O)c2ccc(OC)c(OC)c2OC)cc1`, the growth in the assay on DU-145 prostate was 25.9% (inactive) and 6.1% (active); with K-562 leukemia, 29.3% (inactive) and 14.6% (inactive); with MALME-3M melanoma, 51.5% (inactive) and 23.2% (inactive); with MDA-MB-231 breast, 59.2% (inactive) and 48.2% (inactive); with RXF 393 renal it was 9.82% (active) and 15.4% (inactive); in the assay with SF-268 CNS, 49.3% (inactive) and 42.7% (inactive). The growth is 13.2% (inactive) and -15.2% (active) with SF-295 CNS; 9.19% (active) and -30.5% (active) with SF-539 CNS; 48.6% (inactive) and 61% (inactive) in the assay on UACC-257 melanoma; 24.5% (inactive) and 16.9% (inactive) in the assay with M14 melanoma.

With `O=C(Cn1cc(CN2CCN(c3ccnc4cc(Cl)ccc34)CC2)nn1)Nc1cccc([N+](=O)[O-])c1`, the growth in the assay on DU-145 prostate was 100% (inactive); in the assay on K-562 leukemia, 68.8% (inactive); in the assay with MALME-3M melanoma, 102% (inactive); in the assay with MDA-MB-231 breast, 64.8% (inactive); with RXF 393 renal, 77.2% (inactive); with SF-268 CNS it was 84.6% (inactive). Also, the growth with SF-295 CNS is 100% (inactive); in the assay on SF-539 CNS it was 88.7% (inactive); in the assay with UACC-257 melanoma, 98.3% (inactive); with M14 melanoma it was 103% (inactive).

Consider `C=C1CCC2C3(C)COC(c4ccc(NC(C)=O)cc4)OC3CCC2(C)C1C/C=C1/C(=O)OCC1O` (stereo not given), for which the growth with DU-145 prostate was 108% (inactive); in the assay with K-562 leukemia, 18.7% (inactive); in the assay with MALME-3M melanoma, 66.6% (inactive); with MDA-MB-231 breast it was 87.3% (inactive); in the assay with RXF 393 renal, 62.6% (inactive); in the assay with SF-268 CNS it was 94% (inactive). Further, the growth in the assay on SF-295 CNS is 25.1% (inactive); with SF-539 CNS, 69.6% (inactive); in the assay on UACC-257 melanoma, 30.5% (inactive); in the assay with M14 melanoma, 76.3% (inactive).

As to `COC(=O)N/N=C/c1c[n+]([O-])c2ccccc2[n+]1[O-]`, the growth in the assay on DU-145 prostate is 114% (inactive); in the assay with K-562 leukemia it was 103% (inactive); in the assay on MALME-3M melanoma, 108% (inactive); in the assay with MDA-MB-231 breast it was 110% (inactive); with RXF 393 renal, 125% (inactive); in the assay with SF-268 CNS it was 106% (inactive). For the same compound, the growth is 93.4% (inactive) in the assay with SF-295 CNS, 101% (inactive) in the assay with SF-539 CNS, 95.1% (inactive) with UACC-257 melanoma and 106% (inactive) with M14 melanoma.

Turning to `Clc1nccc2c(-c3csc(-c4c[nH]c5ccc(Br)cc45)n3)c[nH]c12`, the growth in the assay with DU-145 prostate was 29% (inactive); in the assay with K-562 leukemia it was 3.99% (active); in the assay with MALME-3M melanoma, 8.43% (active); in the assay with MDA-MB-231 breast, 14.4% (inactive); in the assay with RXF 393 renal, -14.8% (active); in the assay on SF-268 CNS it was 55.6% (inactive). The growth is -10.3% (active) in the assay on SF-295 CNS, 15.3% (inactive) in the assay with SF-539 CNS, -48.9% (active) in the assay on UACC-257 melanoma and -34.3% (active) with M14 melanoma.

The record behind these values is PubChem BioAssay (NCI).
